In PubChem BioAssay AID873 (PCMD, 2007):
Out of some 210,000 compounds screened, about 1,300 (0.62%) were called active.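 How the source made its calls: active means inhibition of 40% or more; inactive means the rest.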 Only a selection was taken, and actives are over-represented in it overall.

molecular target: Kallikrein-5 (Homo sapiens) (UniProt Q9Y337); assay: human KLK5 protease inhibitors, primary screen, biochemical, 1536-well (AID 873); details: recombinant hK5, fluorogenic AMC substrate cleavage; at 5 µM; hits give high values;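 further: 0% = enzyme controls without compound and 100% = no-enzyme blanks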
Sequence (Q9Y337 67-293 limits assumed): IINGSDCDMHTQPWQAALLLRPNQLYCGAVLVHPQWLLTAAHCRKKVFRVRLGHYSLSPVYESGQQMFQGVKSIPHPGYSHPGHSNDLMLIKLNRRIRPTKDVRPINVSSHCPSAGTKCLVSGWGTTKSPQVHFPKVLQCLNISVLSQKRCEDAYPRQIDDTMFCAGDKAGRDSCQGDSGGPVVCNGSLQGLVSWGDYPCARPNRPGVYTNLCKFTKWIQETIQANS

inhibition, inactive:
Cc1ccnc(NC(=O)CCC(=O)N(CC(=O)NCc2ccccc2)Cc2ccco2)c1 -56.9%
O=[N+]([O-])c1cccc2ncccc12 -1.14%
COc1cccc2c(O)cc(=O)n(C)c12 -13.9%
Cc1nc(N)[nH]c(=O)c1Oc1cccc(C(F)(F)F)c1 -0.74%
COc1ccc(/C=C/c2nnc(NC(=O)C(C)C)s2)cc1 0.65%
Cc1nnc(SCC(=O)N2CCc3ccccc3C2)s1 16.7%
COc1ccc(-c2nn(C)c(=O)c3ccccc23)cc1CNC(=O)C1CCCCC1 1.08%
NC(=O)Cc1ccc2sc(-c3ccccc3)nc2c1 29.8%
COC(=O)c1nc(NC(=O)c2ccc(Cl)cc2)n[nH]1 -14.4%
Cc1nc2ccccc2nc1N/N=C/c1ccc(O)cc1O -20.8%
C=CCn1c(CNC(=O)c2ccco2)nnc1SCC(=O)c1ccc(OC)cc1 1.62%
CCCc1cc(-c2nc(-c3ccc(C)cc3)cs2)ccn1 -10.9%
CCC(=O)/C=C1\Sc2ccccc2N1CC -8.47%
O=S(=O)(c1ccc(NC(=S)NN=C(C2CC2)C2CC2)cc1)N1CCOCC1 -9.15%
CCSc1nc(C)nc2c1oc1ccccc12 2.97%
O=C(NN1C(=O)C2C3C=CC(C4CC34)C2C1=O)c1ccc(Cl)cc1 (stereo unspecified) -4.1%
Cc1cccc(NC(=O)/C(=C\c2ccco2)NC(=O)c2ccccc2)c1 -17.2%
CC(=O)c1ccc2c(c1)OCCOCCOc1ccc(C(C)=O)cc1OCCOCCO2 -1.51%
COC(=O)CNc1nc(Cl)nc(N2CCC(C)CC2)n1 -2.61%
CC(=O)c1sc2nc(SCC(=O)N3CCCCC3)[nH]c(=O)c2c1C -8.76%
Cc1cc(C)n(CC(C)NCc2c(C(=O)N3CCOCC3)nc3c(C)cccn23)n1 (stereo unspecified) 1.63%
C=CCN(C(=O)Nc1ccc2oc(C)nc2c1)c1ccccc1 -6.89%
O=C(Cn1c[n+](CC(=O)c2ccc([N+](=O)[O-])cc2)cn1)c1ccc([N+](=O)[O-])cc1 -1.7%
COc1ccc(C(=O)Nc2cccc(S(C)(=O)=O)c2)cc1 9.53%
O=C(Nc1nnc(COc2ccccc2)s1)Nc1ccccc1F 0.25%
O=C(NCc1cccnc1)C(=O)Nc1nc(-c2ccccc2)cs1 -0.27%
O=C(CNC(=O)c1cc(=O)[nH]c2ccccc12)Nc1ccc(F)c(F)c1 5.97%
Cc1cccc(NC(=S)Nc2ccc(Br)cc2)c1 3.76%
CCN(CC)S(=O)(=O)c1ccc(NC(=O)CN(c2cccc(F)c2)S(C)(=O)=O)cc1 -2.67%
CC12COC3(C(=O)Nc4ccc(Cl)cn4)CC1CCC32C (stereo unspecified) -6.22%
O=C(CN1CCN(C/C=C/c2ccccc2)CC1)Nc1ccc(F)cc1F 0.73%
Cc1c(C(=O)N(Cc2ccccc2)Cc2cccnc2)cnn1-c1ccc(F)cc1 -6%
O=C(NCCOc1ccccc1)c1ccccc1 -2.43%
CCn1c2ccccc2c2cc(CC(N)=O)ccc21 0.83%
CC1CN(c2nc(Nc3ccccc3)nc(N)c2[N+](=O)[O-])CC(C)O1 (stereo unspecified) 1.28%
Cc1ccccc1CSc1nnc(CCCCCNC(=O)OC(C)(C)C)o1 0.98%
Cc1ccc2c(N)c(C(=O)c3ccccc3)sc2n1 17.9%
CSc1nc(-c2ccco2)nn1C(=O)CCc1ccccc1 -9.9%
S=C(NCCc1ccccc1)Nc1ccccc1 2.79%
COc1ccccc1C1CCN(c2ccc([N+](=O)[O-])cn2)CC1 0.29%
O=C(CSc1nnc(-c2cccnc2)n1Cc1ccco1)c1ccc(Cl)cc1 -15.7%
CCS(=O)(=O)NCCc1ccc(OC)c(OC)c1 -7.94%
O=C(Nc1ccccc1)N1CCN(C2c3ccccc3-c3ccccc32)CC1 1.85%
Cc1[nH]n(C)c(=O)c1C(=O)c1c(-c2c(Cl)cccc2Cl)noc1C 5.65%
O=C(Nc1ccccc1F)c1ccccc1-c1ccccc1 -10.7%
Cc1ccc(C(O)P(=O)(OC(C)C)c2ccc(N(C)C)cc2)cc1 (stereo unspecified) -0.37%
CCN(CC)c1ccc(/C=N/NC(=O)c2cnccn2)c(O)c1 -3.69%
Cc1[nH]n(-c2ccccc2)c(=O)c1N=Nc1ccccc1C(=O)N1CCCCC1 3.28%
CSc1ccc(CN(C)CC(=O)NCc2ccc(F)cc2)cc1 -2.79%
Cc1cccc(NC(=O)c2ccc([N+](=O)[O-])o2)c1 -2.56%
O=C(CSc1nnc(-c2cccnc2)n1Cc1ccco1)c1ccc(Cl)c(Cl)c1 -11.9%
O=C(O)c1ccc(/C=N/NC(=S)NCc2ccccc2)cc1 -1.6%
C/C(=N\NC(=S)NCc1ccccc1)C1CCCCC1 -4.43%
Cc1cc(C)nc(Nc2n[nH]c(-c3ccccc3N)n2)n1 -1.46%
CC(C)CCN1NC2(CCC(C)CC2)NC1=S (stereo unspecified) 0.13%
O=C(O)c1ccccc1-c1ccccc1C(=O)Nc1cccc2ccccc12 3.53%
O=C(c1cccc(C(=O)N2CCc3ccccc32)n1)N1CCc2ccccc21 -28.7%
CC1C(=O)NC(=O)C1c1ccccc1 (stereo unspecified) 1.86%
CCOc1ccc(CN(Cc2ccco2)C(c2cccs2)c2nnnn2C(C)(C)C)cc1 (stereo unspecified) 9.28%
Cc1cccc(C)c1OCC(O)CN1CCCCC1 (stereo unspecified) -7.75%
Cc1ccc(Oc2nc(-c3ccccn3)nc3ccccc23)cc1 -11.3%
CCc1c(C)nc2c(-c3ccccc3)c(C)nn2c1Nc1ccc(NC(C)=O)cc1 -10.1%
O=C(O)C1CCCCC1C(=O)Nc1ccc(Cl)cc1 (stereo unspecified) 2.31%
CC(=O)c1cccc(NC(=O)c2ccncc2)c1 2.01%
Cc1ccc(OCC(=O)Nc2nnc(-c3ccco3)s2)cc1 -1.13%
Cc1ccc(Nc2nc(Cl)c(C=O)s2)cc1 0.92%
CC(C)C(c1nnnn1C(C)(C)C)N1CCN(Cc2cccnc2)CC1 (stereo unspecified) 4.44%
COc1ccc(C(=O)c2oc3ccc(Br)cc3c2NC(C)=O)cc1 -25.1%
O=C(NNc1cc(Cl)cc(Cl)c1)c1c(F)cccc1Cl 1.1%
C=C1CCN([C@H](C(=O)NCc2cc(OC)c(OC)c(OC)c2)C(C)C)S(=O)(=O)c2ccccc21 0.63%
O=c1c(Cl)c(NC2CC2)cnn1-c1ccccc1 -14.4%
Cc1ccc(-c2nc(SCC(=O)Nc3ccccc3OC(F)F)c3c(C)c(C(=O)O)sc3n2)cc1 0.7%
COC(=O)c1sccc1NC(=O)CC1C(=O)NCCN1C(=O)Nc1ccc(F)cc1F (stereo unspecified) -1.42%
CSc1nnc(-c2ccc(C(F)(F)F)cn2)o1 2.93%
COc1ccc(NS(=O)(=O)c2ccc(N3CCOCC3)c(NC(=O)c3ccccc3Br)c2)cc1 -3.92%
Clc1ccc(-c2ncc3ccccn23)c(Cl)c1 2.07%
CC(C)c1ccc(NC(=S)NNc2ccc(Cl)c(C(=O)O)c2)cc1 5.6%
CC(=O)c1ccc(S(=O)(=O)N2CCN(C(=O)/C=C/c3ccc4ccccc4n3)CC2)cc1 -6.25%
CCN1C(=O)/C(=c2\s/c(=C3\Sc4ccccc4N3C)c(=O)n2C)N(C)C1=S 2.3%
COCc1cc(=O)[nH]c(-c2ccc(C(F)(F)F)cc2)n1 -1.98%

inhibition, active:
COc1ccccc1N1CCN(CCCCOc2ccc(F)cc2)CC1 40.1%
O=C(Nc1ccccc1-c1ccccc1)c1cccs1 40%
CC1CC(C)(C)n2c(O)c(N=NC(N)=S)c3cccc1c32 (stereo unspecified) 50.7%
O=C(NCCc1ccccc1)c1ccc(OCCOc2ccccc2)cc1 79.7%
CSc1nc(-c2ccco2)nn1C(=O)c1ccccc1Cl 52.2%
CSc1ccccc1C(=O)Nc1cccc(C(C)=O)c1 45%
C=CCn1c(SCC(=O)c2ccc(Br)cc2)nnc1C(C)NC(=O)Cc1ccc(OC)cc1 (stereo unspecified) 53%
C/C(Cc1ccccc1)=N\NC(=O)CNC(=O)c1ccccc1Cl 47.7%
O=C(Nc1n[nH]c(C(F)(F)F)n1)c1cccs1 40.9%
COc1cccc2c1OCC1COc3c(c(=O)n(C)c(=O)n3C)C21 (stereo unspecified) 50.2%
CC(C)c1csc(CN2CCC(CO)(Cc3ccccc3)CC2)n1 40.6%
C=CCNc1cnn(-c2ccc(C)cc2)c(=O)c1Cl 58%
COc1ccc(CNCCCO)cc1OC 46.4%
CCC(C)OC(=O)C(C)Oc1ccc(-c2ccccc2)cc1 (stereo unspecified) 54.9%
O=C(O)Cc1ccc(NC(=O)C2CCCCC2C(=O)O)cc1 (stereo unspecified) 46.5%
O=C(CSc1nc2c(cnn2-c2ccc(F)cc2)c(=O)[nH]1)N1CCCCCC1 68.2%
COC(=O)C1=C(C)N=C2SC(C)C(=O)N2C1/C=C/c1ccccc1 (stereo unspecified) 61.9%
Cc1nc(Cl)c2oc3ccccc3c2n1 42.9%
CCOC(=O)CN(C)S(=O)(=O)c1ccc(-c2cc(C(=O)OC)sc2C(F)(F)F)cc1 74.9%
COC(=O)Cn1cc(C(=O)c2cccs2)c2ccccc21 40.6%
O=C(O)C#Cc1cccc2ccccc12 42.9%
